# Data: PubChem BioAssay (NCI)
# This is part of a sample that, as a whole, favours compounds with a hit. Of some 83,000 tested, about 20% had one in any assay.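 Percent growth is the endpoint: 0 to 100 indicates growth inhibition (40 means 60% inhibition), 0 means no net growth, and negative values indicate cell death.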 Values without a mark were called inactive. The source made the active and inactive calls.
# Tested on: SN12C renal
# Test: NCI-60 one-dose screen, 48 h (100 = growth as untreated, 0 = no growth, -100 = all killed)
# Conditions: 10 µM unless noted
# Procedure: Growth inhibition of the SN12C human tumor cell line is measured as a screen for anti-cancer activity. Cells are grown in 96 well plates and exposed to the test compound for 48 hours. Compounds are tested at a single concentration, which is 10^-5 M for most compounds. The reported endpoint is percent growth (GI% or GIPRCNT), where numbers from 0 - 100% represent growth inhibition, and numbers from -100% - 0 represent cell death. For example, a value of 40 represents 60% growth inhibition. A value of 0 means no net growth occurred over the course of the experiment. A value of -40 indicates 40% of cells at the beginning of the experiment died by the end of the experiment. A value of -100 means all cells are dead at the end of the experiment.
# NCI-60 Human Tumor Cell Lines Screen was performed using the standard one-dose NCI protocol, which is described in more detail at https://dtp.cancer.gov/discovery_development/nci-60/default.htm.
# Compounds with GIPRCNT values below 10 were considered active. Activity score was based on GIPRCNT using the following formula: […]
# Score is 0 for GIPRCNT values of 100 or above, 50 for GIPRCNT values of 0, and 100 for GIPRCNT values of -100.
row,SMILES,growth
1,CCCCc1n(Cc2ccc3ccccc3n2)cc[n+]1Cc1ccc2ccccc2n1,4.6% (active)
2,CCCCn1cnc(-c2cc(-c3ccccc3)cc(C(F)(F)F)c2)n1,98.2%
3,O=C(Nc1ccc(Cl)c(C(F)(F)F)c1)c1ccc(Nc2ccc(Cl)nn2)cc1,78.9%
4,CC(=O)N(C)c1ccc(Nc2cc(C)[nH]c3ccc4ncnc4c23)cc1,61.7%
5,Nc1n[nH]c2ccc([C@@H]3Nc4c(F)cc5[nH]ncc5c4[C@H]4C5CCC(C5)[C@@H]34)cc12 (stereo not given in full),22.6%
6,CCSc1ccc([C@@H]2[C@@H](O)C(=O)N2c2cc(OC)c(OC)c(OC)c2)cc1,38.8%
7,N#Cc1c(N)n(C2OC(CO)C(O)C2O)c2ncnc(N)c12 (stereo not given),6.49% (active)
8,FC(F)(F)C1=NNC(c2ccc3ccccc3c2)=NN1,93.7%
9,COc1ccc(C2CC(c3cccc(Nc4ccnc5cc(Cl)ccc45)c3)=NN2c2ccc(Cl)cc2)cc1 (stereo not given),89.7%
10,Cc1cc(-c2nnc(/C=C/c3ccc4c(c3)OCO4)o2)n[nH]1,85.5%
11,Oc1c(C(c2ccc(F)cc2)N2CCCCC2)ccc2cncnc12 (stereo not given),10%
12,C#CC[C@@H]1C[C@]2(C)[C@H]3CC[C@@H]4[C@H]5C(C(=C)C)CC[C@]5(C(=O)NCCN(CCN)CCN)CC[C@@]4(C)[C@]3(C)CC[C@H]2C(C)(C)[C@H]1OC(C)=O (stereo not given in full),87.8%
13,Nc1nc(N)c2cc(Sc3ccc(Cl)cc3)ccc2n1,29.7%
14,O=C1C(Cl)=C(N/N=c2/[nH][nH]/c(=N/NC3=C(Cl)C(=O)c4ccccc4C3=O)c3ccccc23)C(=O)c2ccccc21,56.4%
15,CCN(CC)c1ccc2nc3c4ccccc4c(=O)cc-3n(-c3ccccc3)c2c1,13.2%
16,Fc1cc(-c2nnc3sc(-c4ccc(Cl)cc4)nn23)c(Cl)cc1Cl,103%
17,CCOP(=O)(O)OP(=O)(O)OCC,105%
18,NC(N)=N/N=C/c1ccccc1,103%
19,OC(c1cc2cc(Cl)ccc2c2cc(C(F)(F)F)ccc12)C1CCCCN1 (stereo not given),-62.8% (active)
20,Clc1ccc(Nc2ncnc3c2sc2ncccc23)c(Cl)c1,20.4%

row,SMILES,growth
1,O=c1[nH]cnc2nc[nH]c12,96.7%
2,COc1ccc(/C=C(/C(=O)N2CCN(c3ccccc3)CC2)c2cc(OC)c(OC)c(OC)c2)cc1O,31.4%
3,CN(C)c1ccc(C(c2ccccc2)c2ccc(N(C)C)cc2)cc1,92.6%
4,CCCCCCCCCCC(C(O)c1ccccc1)N1CCCCC1 (stereo not given),43.2%
5,[O-]/[N+](=C\c1ccccc1)CC1(O)CCCCC1,94.5%
6,CC1CCN(Cc2ccc(NC(=O)c3cc4ccc5cccnc5c4[nH]3)cc2)CC1,33%
7,COc1ccc(/C(=C\c2cc(OC)c(OC)c(OC)c2)C(=O)N2CCNCC2)cc1,101%
8,CC1(C)C(N(O)C(=O)Nc2ccc(Cl)cc2)N(c2ccc(Cl)cc2)C(=O)N1CC(=O)N/N=C/C=C/c1ccc([N+](=O)[O-])o1 (stereo not given),-21.4% (active)
9,CCCc1n(Cc2ccc3ccccc3n2)cc[n+]1Cc1ccc2ccccc2n1,9.65% (active)
10,COc1ccc(NC(=O)/C=C/c2ccc(Cl)c(Cl)c2)cn1,88.9%
11,C=CCOc1c(Br)cc(Br)cc1Br,62.9%
12,CCCCNCCC(O)c1cc2ccc(C(F)(F)F)cc2c2cc(C(F)(F)F)ccc12 (stereo not given),-75.2% (active)
13,COc1ccc(C2C=C(c3ccc(Cl)cc3)N=C3SC=CN32)cc1 (stereo not given),114%
14,O=[N+]([O-])c1cc(F)c2cccnc2c1O,93.5%
15,COc1cc(NCCCCC(C)N)c2nccc(C)c2c1 (stereo not given),87.1%
16,NC(=Nc1ccccc1)SCCCSC(N)=Nc1ccccc1,89.3%
17,CC1=NOCC(=O)N1,102%
18,CCNS(=O)(=O)c1ccc(C)cc1,98.5%
19,COc1ccc(-c2nc(-c3cc(OC)cc(OC)c3)[nH]c2-c2ccc(OC)cc2)cc1,70.6%
20,Nc1c(C(=O)c2ccc(Br)cc2)sc2nc3c(cc12)CCCC3,90.7%
